Measured values as given in PubChem BioAssay AID1159580 (chemical genetic matrix, 2015).
Values joined by “and” are separate entries in the source; they are usually repeats but may differ in a detail not shown here. Identical values can stand only once. About 2,000 (36%) of roughly 5,500 compounds were called active. Not shown: some 18% with an inconclusive outcome. Cut-off read from the data, not from the text of the source: active = normalized growth mostly below about 0.91 (no sharp cut-off); inconclusive = no clear call, values can overlap the other calls; inactive = mostly above about 0.92. The list shows a part of the results.

Assay: chemical genetic growth profiling, strain panel (AID 1159580);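 note: tested at 20 µM; growth read once vehicle control cultures reached saturation at 30 °C; 1 = growth at the plate median or of vehicle wells; lower values mean less growth of the strain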
Details: S. cerevisiae deletion strains, growth OD

Measured: normalized growth

C/C=C(/C(=C/C)c1ccc(O)cc1)c1ccc(O)cc1
inactive: locus YAL021C, strain ccr4, stronger effect = lower value 1.02 | locus YAL030W, strain snc1, stronger effect = lower value 0.978 | locus YBL061C, strain skt5, stronger effect = lower value 0.974 | locus YBR009C, strain hhf1, stronger effect = lower value 0.929 | locus YBR021W, strain FUR4, stronger effect = lower value 0.907 | locus YBR023C, strain chs3, stronger effect = lower value 0.968 | locus YBR171W, strain sec66, stronger effect = lower value 0.94 | locus YBR229C, strain ROT2, stronger effect = lower value 0.995 | locus YBR231C, strain swc5, stronger effect = lower value 1 | locus YBR279W, strain paf1, stronger effect = lower value 0.971 | locus YCL011C, strain gbp2, stronger effect = lower value 0.968 | locus YCL016C, strain dcc1, stronger effect = lower value 0.997 | locus YCL069W, strain vba3, stronger effect = lower value 0.953 | locus YCR088W, strain abp1, stronger effect = lower value 0.989 | locus YDL005C, strain med2, stronger effect = lower value 0.992 | locus YDL035C, strain GPR1, stronger effect = lower value 0.892 | locus YDL040C, strain nat1, stronger effect = lower value 0.979 | locus YDR001C, strain nth1, stronger effect = lower value 0.962 | locus YDR069C, strain doa4, stronger effect = lower value 0.974 | locus YDR159W, strain sac3, stronger effect = lower value 0.923 | locus YDR195W, strain ref2 0.989 | locus YDR297W, strain sur2, stronger effect = lower value 0.952 | locus YDR334W, strain swr1, stronger effect = lower value 0.968 | locus YDR335W, strain msn5, stronger effect = lower value 0.943 | locus YDR392W, strain spt3, stronger effect = lower value 0.905 | locus YEL003W, strain gim4, stronger effect = lower value 0.949 | locus YEL037C, strain rad23, stronger effect = lower value 0.989 | locus YEL061C, strain CIN8 (second series), stronger effect = lower value 0.973 | locus YER015W, strain faa2, stronger effect = lower value 0.953 | locus YER016W, strain bim1, stronger effect = lower value 0.986 | locus YER110C, stronger effect = lower value 0.982 | locus YER111C, strain swi4, stronger effect = lower value 0.993 | locus YER155C, strain BEM2 (second series), stronger effect = lower value 0.959 | locus YER167W, strain BCK2, stronger effect = lower value 0.904 | locus YFR010W, strain ubp6, stronger effect = lower value 0.982 | locus YGL167C, strain pmr1, stronger effect = lower value 0.978 | locus YGL173C, strain kem1, stronger effect = lower value 0.927 | locus YGL227W, strain vid30, stronger effect = lower value 0.985 | locus YGL240W, strain doc1, stronger effect = lower value 0.945 | locus YGL253W, strain hxk2, stronger effect = lower value 0.971 | locus YHR013C, strain ard1, stronger effect = lower value 1.15 | locus YHR027C, strain rpn1, stronger effect = lower value 0.979 | locus YHR079C, strain IRE1, stronger effect = lower value 0.982 | locus YHR094C, strain hxt1, stronger effect = lower value 0.968 | locus YHR142W, strain chs7, stronger effect = lower value 0.943 | locus YIL066C, strain RNR3, stronger effect = lower value 0.9 | locus YIL073C, strain SPO22, stronger effect = lower value 0.976 | locus YIR030C, strain dcg1, stronger effect = lower value 0.958 | locus YJL092W, strain hpr5, stronger effect = lower value 0.971 | locus YJL095W, strain BCK1 (second series), stronger effect = lower value 0.944 | locus YJL115W, strain asf1, stronger effect = lower value 0.984 | locus YJL129C, strain trk1, stronger effect = lower value 0.9 | locus YJL134W, strain LCB3, stronger effect = lower value 0.998 | locus YJL154C, strain vps35, stronger effect = lower value 0.969 | locus YJL164C, strain tpk1, stronger effect = lower value 0.972 | locus YJL166W, strain qcr8, stronger effect = lower value 0.915 | locus YJL168C, strain set2, stronger effect = lower value 0.979 | locus YJR043C, strain POL32, stronger effect = lower value 0.971 | locus YJR066W, strain TOR1, stronger effect = lower value 0.931
0.691 (active) and 0.969 (inactive): locus YHR030C, strain SLT2, stronger effect = lower value
0.497 (active) and 0.978 (inactive): locus YJL095W, strain BCK1, stronger effect = lower value
active: locus YAL026C, strain drs2, stronger effect = lower value 0.9 | locus YCL029C, strain bik1, stronger effect = lower value 0.823 | locus YDL074C, strain BRE1, stronger effect = lower value 0.492 | locus YDL101C, strain DUN1, stronger effect = lower value 0.869 | locus YDL185W, strain tfp1, stronger effect = lower value 0.844 | locus YDL192W, strain arf1, stronger effect = lower value 0.567 | locus YDR101C, strain arx1, stronger effect = lower value 0.846 | locus YDR137W, strain rgp1, stronger effect = lower value 0.757 | locus YDR162C, strain NBP2, stronger effect = lower value 0.561 | locus YDR318W, strain mcm21, stronger effect = lower value 0.789 | locus YDR388W, stronger effect = lower value 0.589 | locus YDR502C, strain sam2, stronger effect = lower value 0.821 | locus YEL061C, strain CIN8, stronger effect = lower value 0.899 | locus YER155C, strain BEM2, stronger effect = lower value 0.624 | locus YGL078C, strain dbp3, stronger effect = lower value 0.87 | locus YGL086W, strain mad1, stronger effect = lower value 0.832 | locus YGL248W, strain PDE1, stronger effect = lower value 0.81 | locus YGR135W, strain pre9, stronger effect = lower value 0.836 | locus YGR229C, strain SMI1, stronger effect = lower value 0.504 | locus YGR252W, strain gcn5, stronger effect = lower value 0.682 | locus YHR079C, strain IRE1 (second series), stronger effect = lower value 0.802 | locus YHR129C, strain ARP1, stronger effect = lower value 0.841 | locus YHR200W, strain rpn10, stronger effect = lower value 0.845 | locus YIL125W, strain kgd1, stronger effect = lower value 0.858 | locus YJL187C, strain SWE1 (second series), stronger effect = lower value 0.814
